Test results: PubChem BioAssay AID1531 (NMMLSC, 2009)
Out of some 290,000 compounds screened, about 3,300 (1.1%) were called active. The full list was thinned out, with actives kept by preference. Unmarked numbers belong to inactive results. No stated cut-off is given here; in the data, active means binding response below about 67% or above about 130%; inconclusive means no clear call, values can overlap the other calls; inactive means in between.

These molecules were tested against Mitogen-activated protein kinase kinase kinase 2 (Homo sapiens) (UniProt Q9Y2U5) (assay: modulators of MEK5 binding to wildtype MEKK2, primary screen, biochemical, multiplex bead flow cytometry, Alexa488-MEK5 (AID 1531)). Conditions: Alexa488-MEK5 binding to MEKK2 WT, at 10 µM, actives lie on both sides.

**Q.** How did the binding response (% of control) turn out when `N#C/C(=C\c1cccnc1)C(=O)Nc1ccc(SC(F)F)cc1` was run?
**A.** 107%

**Q.** For `CCOC(=O)C1Nc2ccc(C(F)(F)F)cc2C2C=CCC12` (centres undefined), which binding response (% of control) is on record?
**A.** 98%

**Q.** `O=C(CC1SCCNC1=O)Nc1ccc(Cl)c(Cl)c1` (centres undefined) was tested. Which binding response (% of control) did it give?
**A.** 186% (active)

**Q.** `CCc1nn(CC(=O)N2CCN(CC)CC2)c(=O)c2cccn12` was tested. Which binding response (% of control) did it give?
**A.** 95%

**Q.** For `CC1(C)C2CC[C@]3(C)C(CC=C4[C@@H]5C[C@@](C)(CO)CC[C@]5(C(=O)O)CC[C@]43C)[C@@]2(C)CC[C@@H]1O` (some centres undefined), which binding response (% of control) is on record?
**A.** 105%

**Q.** With `C#CCOCCOCCOCCNc1nc(N2CCN(C(=O)[C@H](C(C)C)n3cc(CCO)nn3)CC2)nc(N2CCN(C(=O)[C@H](C(C)C)n3cc(CCO)nn3)CC2)n1` as the molecule, how does the binding response (% of control) read?
**A.** 97%

**Q.** With `Cn1ccnc1-c1nnn(-c2ccc(F)cc2)n1` as the molecule, how does the binding response (% of control) read?
**A.** 97%

**Q.** How did the binding response (% of control) turn out when `Cc1ccc(C)c(OCc2cc(C(=O)N3CCN(c4cnccn4)CC3)no2)c1` was run?
**A.** 93%

**Q.** How did the binding response (% of control) turn out when `COc1ccccc1C(=O)NCc1nnc(SC(C)C(=O)Nc2nccs2)n1C` (centres undefined) was run?
**A.** 105%

**Q.** With `Cc1cc(CN(C)C(=O)c2cc(COc3ccc(C)c(C)c3)on2)n[nH]1` as the molecule, how does the binding response (% of control) read?
**A.** 109%

**Q.** How did the binding response (% of control) turn out when `Cc1cccc(C)c1NC(=O)N1CC(C)OC(C)C1` (centres undefined) was run?
**A.** 107%

**Q.** Which binding response (% of control) does the source give for `O=C(OCC(=O)N1CCN(C(=O)c2ccco2)CC1)c1cccc(O)c1` here?
**A.** 106%

**Q.** `CCc1cccc(CC)c1NC(=S)NCc1ccc2[nH]c(C)cc2c1` was tested. Which binding response (% of control) did it give?
**A.** 102%

**Q.** With `COc1cccc(CN(C)CC(=O)Nc2ccccc2C(=O)Nc2ccccc2)c1` as the molecule, how does the binding response (% of control) read?
**A.** 88%

**Q.** Which binding response (% of control) does the source give for `CC(C)c1nc2cc(C(=O)NC(C)c3cnn(C)c3)ccc2o1` (centres undefined) here?
**A.** 104%

**Q.** With `COCCCN1C(=O)c2ccc(C(=O)OCC(=O)NCc3ccccc3OC)cc2C1=O` as the molecule, how does the binding response (% of control) read?
**A.** 101%

**Q.** With `CCN1CCN(CCCCOc2ccccc2F)CC1` as the molecule, how does the binding response (% of control) read?
**A.** 98%

**Q.** With `COc1ccc2c(c1)CCNC2Cc1ccc(OC)c(O)c1` (centres undefined) as the molecule, how does the binding response (% of control) read?
**A.** 96%

**Q.** Which binding response (% of control) does the source give for `CCOC(=O)CCc1c(C)c(C#N)c2[nH]c3ccccc3n2c1=O` here?
**A.** 106%

**Q.** Which binding response (% of control) does the source give for `Cc1onc(-c2ccccc2Cl)c1C(=O)OCC(=O)c1ccccc1` here?
**A.** -2% [inhibitor] (active)

**Q.** With `CCCC1=Nc2cc(C(=O)NCCN3CCCC3)ccc2Sc2ccccc21` as the molecule, how does the binding response (% of control) read?
**A.** 142% (active)

**Q.** Which binding response (% of control) does the source give for `CC(C)CNS(=O)(=O)c1ccc(C(=O)Nc2ccc3c(c2)OCO3)cc1` here?
**A.** 103%

**Q.** With `Cc1ccc(-n2ncc(C(=O)NC3CC3)c2C2CCN(C(=O)OC(C)(C)C)CC2)c(C)c1` as the molecule, how does the binding response (% of control) read?
**A.** 96%

**Q.** For `COc1ccccc1CNS(=O)(=O)c1c(C)[nH]c(C)c1C(=O)N1CCCCC1`, which binding response (% of control) is on record?
**A.** 101%

**Q.** With `COc1ccc(SCCN2CCN(CC(C)C)CCC2=O)cc1` as the molecule, how does the binding response (% of control) read?
**A.** 131%

**Q.** For `O=C(NCc1ccccc1Cl)NC(=O)c1csc([N+](=O)[O-])c1`, which binding response (% of control) is on record?
**A.** -14% [inhibitor] (active)

**Q.** Which binding response (% of control) does the source give for `CN(C)CCCNC(=S)N1CCC(c2nc3ccccc3[nH]2)CC1` here?
**A.** 116%

**Q.** Which binding response (% of control) does the source give for `O=C(O)C1CCN(c2ccc([N+](=O)[O-])cc2[N+](=O)[O-])CC1` here?
**A.** 46% [inhibitor] (active)

**Q.** With `O=C(NC1CCN(Cc2ccccc2)CC1)c1ccc(Oc2cc(Cl)cc(Cl)c2)o1` as the molecule, how does the binding response (% of control) read?
**A.** 142% (active)

**Q.** Which binding response (% of control) does the source give for `CCc1ccc(NC(=O)Nc2ccncc2)cc1` here?
**A.** 107%

**Q.** How did the binding response (% of control) turn out when `Cc1ccc(C2CC(c3cccc(NS(C)(=O)=O)c3)=NN2S(C)(=O)=O)cc1` (centres undefined) was run?
**A.** 20% (active)

**Q.** `COc1cccc(CNC(=O)Cc2csc(Nc3nc(=S)[nH]c4ccccc34)n2)c1` was tested. Which binding response (% of control) did it give?
**A.** 90%

**Q.** With `O=C(CN1C(=O)c2cccnc2Oc2ccc(Cl)cc21)NCCc1ccccc1` as the molecule, how does the binding response (% of control) read?
**A.** 101%

**Q.** Which binding response (% of control) does the source give for `O=C(NCCc1c[nH]c2ccccc12)C1CCN(Cc2ccc(Br)cc2)CC1` here?
**A.** 125%

**Q.** Which binding response (% of control) does the source give for `CCn1cc(C(=O)NCC(=O)NC(C)(C)CO)c(=O)c2cc3c(cc21)OCO3` here?
**A.** 101%

**Q.** With `COc1ccccc1/C=N/Nc1nc(C)c(C(C)=O)s1` as the molecule, how does the binding response (% of control) read?
**A.** 95%

**Q.** How did the binding response (% of control) turn out when `CCN(CC)CCOCCOc1ccc(Cl)c2ccccc12` was run?
**A.** 7% [inhibitor] (active)

**Q.** With `O=C(CCn1c(=O)[nH]c2ccccc2c1=O)NCCCN1CCN(c2cccc(Cl)c2)CC1` as the molecule, how does the binding response (% of control) read?
**A.** 108%

**Q.** `CCCCOC(=O)Cn1c(=N)n(CCN(CC)CC)c2ccccc21` was tested. Which binding response (% of control) did it give?
**A.** 106%

**Q.** Which binding response (% of control) does the source give for `CC(C)(C)NCC(O)COc1cccc2[nH]c(=O)[nH]c12` (centres undefined) here?
**A.** 113%

**Q.** Which binding response (% of control) does the source give for `O=C(CCCn1c(=O)[nH]c2cc(Cl)ccc2c1=O)NCCN1CCN(c2ccccc2)CC1` here?
**A.** 97%

**Q.** `COc1ccc2nc(C)cc(Nc3cccc(C(=O)O)c3)c2c1` was tested. Which binding response (% of control) did it give?
**A.** 110%

**Q.** `CN1/C(=C\C(=O)c2cccnc2Cl)C(C)(C)c2ccccc21` was tested. Which binding response (% of control) did it give?
**A.** 95%

**Q.** For `COc1ccc(-c2c(NC(=O)c3ccco3)oc3ccc(Cl)cc3c2=O)cc1`, which binding response (% of control) is on record?
**A.** 104%

**Q.** `CC(C)(C)NC(=O)NC(=O)COC(=O)C1c2ccccc2Oc2ccccc21` was tested. Which binding response (% of control) did it give?
**A.** 100%

**Q.** How did the binding response (% of control) turn out when `COc1ccc(NC(=O)CCC(=O)Nc2cc(OC)c(NC(=O)c3ccco3)cc2OC)c(OC)c1` was run?
**A.** 96%

**Q.** How did the binding response (% of control) turn out when `COC(=O)c1c(NC(=O)CCCC(=O)O)sc2c1CCCCC2` was run?
**A.** 98%

**Q.** Which binding response (% of control) does the source give for `Cc1ccc(S(=O)(=O)NC2CCCCCC2)cc1C(N)=O` here?
**A.** 99%

**Q.** How did the binding response (% of control) turn out when `CCOC(=O)c1c(NC(=O)c2ccc(S(=O)(=O)N(C)CC3CCCO3)cc2)sc2c1CC(C)(C)NC2(C)C` (centres undefined) was run?
**A.** 134% (active)
